HCV inh = inhibitors of hepatitis C virus infection. Huh7.5.1 HCVcc-Cre infection, luciferase reporter, 44 h. Potency, µM (titrated, usually from 41.8 µM), most hits filed as inhibitors. 340,000 compounds, 3.4% hits; active = well fitted inhibition curve with a large enough effect; inconclusive = small, poorly fitted or top-dose-only effect, or another doubt; inactive = no such curve, though single readings can be large or run the other way
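Cells seeded at 1,000/well and cultured 4 h, then compounds added followed by HCVcc-Cre virus (~0.5 moi). After 44 h further culture, luciferase substrate was added, plates held 15 min at room temperature, and luminescence read for 15 sec.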
Vaccinia mCherry = inhibitors of vaccinia virus infection (mCherry reporter signal) | Vaccinia virus mCherry reporter infection, fluorescence | Potency, µM (top dose mostly 36.5 µM), actives largely listed as inhibitors | 310,000 compounds, 0.63% hits | AID 720579; calls by dose curve; tested in A549 cells; note: nearly all actives have a fitted effect of over 35% in size
VACV Venus inh = inhibitors of vaccinia virus (Venus reporter) | Vaccinia virus Venus reporter expression, fluorescence | Potency, µM (series often up to 36.5 µM), actives largely listed as inhibitors | 330,000 compounds, 0.46% hits | AID 720580; calls by dose curve; tested in A549 cells; note: nearly all actives have a fitted effect of over 30% in size
Marburg entry inh = Marburg virus entry inhibition | Marburg virus pseudotyped entry inhibition, cell reporter | Potency, µM (titrated, usually from 37.8 µM), actives largely listed as inhibitors | 300,000 compounds, 1.8% hits | AID 540276; calls by dose curve; tested in HEK293 cells
HCMV antiviral = human cytomegalovirus inhibition; 410,000 compounds, 4.5% hits; HFF cells, HCMV-luciferase reporter, 72 h; active compounds read low; AID 1259415; activity change, negative = inhibition, % at 57.5 µM; in the data active = activity change below about -60%; inconclusive = no clear call, values can overlap the other calls; inactive = above about -39%
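Cell-based, HFFs, 1000 cells/well, 16 h 37C; cpds in DMSO + HCMV-luc, MOI 1 PFU/cell; 72 h 37C; OneGlo luminescence after 5 min RT; norm. to buffer vs Salinomycin 10uM.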
LASV entry inh = inhibitors of Lassa virus binding or cell entry | 300,000 compounds, 1.2% hits | Potency, µM (series often up to 37.9 µM), usual class: inhibitors | Lassa virus pseudotype entry inhibition, cell reporter; calls by dose curve; tested in HEK293 cells; note: nearly all actives have a fitted effect of over 50% in size
A number is an active result; 0 = inactive; ? = inconclusive; - = no result given; [ ] = remark or other dose. Hits are enriched below; roughly 7.8% of the tested compounds scored in any of these assays.

SMILES	HCV inh	Vaccinia mCherry	VACV Venus inh	Marburg entry inh	HCMV antiviral	LASV entry inh
CCC(CC)C(=O)Nc1ccc2nc(SCC(=O)N3CCCC3)sc2c1	-	0	0	0	0	0
CCOC(=O)C1(Cc2ccccc2C(F)(F)F)CCN(Cc2ccc(COC)o2)CC1	8.9µM	0	0	?	?	?
OC1CCN(Cc2ccc3c(c2)CN(C/C=C/c2ccco2)CCO3)CC1	-	0	0	-	-	-
CC(c1ccccc1)n1c(-c2ccccc2)n[nH]c1=S (centres undefined)	-	0	0	-	-	-
CCN(c1ccccc1)C1SC(=O)N(c2ccccc2)C1=O (centres undefined)	-	0	0	-	-	-
COC(=O)C1=C(c2ccc3ccccc3c2)C[C@@H]2CC[C@H]1N2C	0	0	0	-	0	-
CC1CCN(C(=O)c2[nH]cnc2C(=O)N[C@@H](C)C(=O)OCc2ccccc2)CC1	3.5µM	0	0	-	0	-
Clc1ccc2c(c1)nc1n2CCCC1	25µM	0	0	-	0	-
CCN(CC)C(=O)CC(c1ccc(F)cc1)c1ccc(OC)cc1 (centres undefined)	0	0	0	0	-67	0
Cc1nc(N2CCOCC2)c2c(C(=O)N3CCN(c4ccccc4F)CC3)c(C)oc2n1	-	0	0	-	0	0
CCN(CC)c1nc(Nc2ccc([N+](=O)[O-])cc2)nc(N(CC)CC)n1	11.2µM	-	-	-	0	-
CCOC(=O)C1(Cc2cccc(OC)c2)CCN(Cc2ccc(OC)c(OC)c2)CC1	11µM	0	0	4.5µM	0	?
COc1ccc(NC(=O)C(NC(=O)Cc2cccs2)c2ccccc2)cc1 (centres undefined)	0	0	0	?	-67.7	0
O=C(N/N=C/c1ccccc1O)C1CC(=O)N(c2ccc(Cl)cc2)C1 (centres undefined)	?	-	-	-	-79	-
O=C(Nc1cccc(Cl)c1Cl)C1CC(=O)N(c2ccc(Br)cc2)C1 (centres undefined)	?	0	?	?	-92	0
CC(C)(C)NC(=O)C(c1ccc(O)cc1)N(C(=O)Cn1nnc(-c2ccc(F)cc2)n1)c1ccccc1F (centres undefined)	4.47µM	-	-	-	0	-
Nc1ccc(C(=O)NN2C(=O)[C@H](Cl)C2c2ccc(Cl)cc2)cc1 (some centres undefined)	10µM	?	?	8.9µM	0	11µM
CCN=C1NN=C(c2ccc(C)cc2)CS1	0	0	0	?	0	?
CCOC(=O)C1(Cc2cccc(OC)c2)CCN(Cc2ccccc2OC)CC1	?	0	0	?	-62	0
Cc1cccc(C)c1NC(=O)c1cc(S(=O)(=O)N2CCc3ccccc32)cn1C	0	0	0	-	0	-
CC1(C)CC(C)(c2ccc(O)cc2O)N(c2ccc3ccccc3c2)C(=S)N1 (centres undefined)	10µM	-	?	0	0	0
CCOC(=O)c1ccc(N2C(=O)c3[nH]nc(-c4ccc(OCC)cc4)c3C2c2ccc(OC)cc2OC)cc1 (centres undefined)	-	0	0	?	0	?
CCCNC(=O)N1[C@H]2CC[C@@H]1C(C(=O)OC)=C(c1ccc(-c3ccccc3)c(F)c1)C2	7.9µM	?	?	-	0	-
Cc1csc(CNc2ncnc3ccc(-c4ccc5c(c4)OCO5)cc23)c1	-	-	-	-	-69.5	-
c1ccc2c(c1)[nH]c1cnccc12	?	0	0	0	0	0
SMILES	HCV inh	Vaccinia mCherry	VACV Venus inh	Marburg entry inh	HCMV antiviral	LASV entry inh
COC(=O)CNC(c1ccccc1)c1cc(Br)ccc1NC(=O)CNC(=O)OCc1ccccc1 (centres undefined)	0	?	0	?	-	?
CCN1CCN(c2ccc(S(=O)(=O)N3CCOCC3)cc2NC(=O)/C=C/c2ccc([N+](=O)[O-])cc2)CC1	25µM	?	?	?	0	0
O=[N+]([O-])c1ccccc1N=NNc1ccccc1	?	0	0	?	0	0
CCOC(=O)c1cccn1C1C(=O)N(Cc2ccc(Cl)nc2)c2c(F)cccc21 (centres undefined)	-	-	-	-	0	-
Cc1ccccc1-n1c(/C=C/c2ccccn2)nc2ccccc2c1=O	0	?	?	-	-102	-
O=C(Cc1cccs1)Nc1cccc(C(=O)Nc2ccc(C(=O)O)cc2)c1	0	0	0	0	0	0
Cc1ccc(C)c(CNC(=O)c2ccc3c(c2)nc2n3CCCCC2)c1	-	0	0	-	0	7.9µM
CCc1ccc(NC(=O)C2CCN(c3nn4c(=O)cc(C)nc4s3)CC2)cc1	-	0	0	0	0	?
CCc1nn(CC(=O)NCCc2ccc(OC)cc2OC)c(=O)c2cc3sccc3n12	-	0	0	0	0	-
CCn1nc(C)cc1C(=O)OCC(=O)c1ccc(Cl)cc1	0	0	0	0	0	0
Cc1cnc(-n2ncc(C(=O)NCC(C)(C)N3CCOCC3)c2C)nc1-c1cccs1	-	0	0	-	-	-
NC(=O)Cn1c(S(=O)(=O)Cc2ccccc2)nc2ccccc21	0	0	0	0	0	0
COc1cc(NCCCCC(C)N)c2nccc(C)c2c1 (centres undefined)	-	?	?	-	-71	-
O=C(CSc1ncnc2nc[nH]c12)c1ccccc1	0	0	0	0	0	?

Assay outcomes (PubChem BioAssay)
